Only some compounds are listed: those with a hit (about 1.2% of all), similar ones and a draw of the others.
Avidin fluor = green autofluorescence of compounds with avidin beads – biophysical, 488/530 nm, flow cytometry, artefact control, profiling panel. AID 1775, 2009. compound fluorescence 488/530 nm; hits give high values. 220,000 compounds, 0.38% hits. fluorescence (KMESF) at 10 µM; in the data active means fluorescence above about 47
RGS4-Gao reg = modulators of RGS4 binding to Galphao, primary screen, biochemical, multiplexed bead flow cytometry | actives lie on both sides | binding response (% of control), % at 10 µM | 220,000 compounds, 0.33% hits; in the data active means binding response below about 49% or above about 150%; inactive means in between;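 further: fluorescent Galphao activated with aluminum fluoride binding bead-coupled RGS4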
Target sequence (P09471 whole entry, looked up): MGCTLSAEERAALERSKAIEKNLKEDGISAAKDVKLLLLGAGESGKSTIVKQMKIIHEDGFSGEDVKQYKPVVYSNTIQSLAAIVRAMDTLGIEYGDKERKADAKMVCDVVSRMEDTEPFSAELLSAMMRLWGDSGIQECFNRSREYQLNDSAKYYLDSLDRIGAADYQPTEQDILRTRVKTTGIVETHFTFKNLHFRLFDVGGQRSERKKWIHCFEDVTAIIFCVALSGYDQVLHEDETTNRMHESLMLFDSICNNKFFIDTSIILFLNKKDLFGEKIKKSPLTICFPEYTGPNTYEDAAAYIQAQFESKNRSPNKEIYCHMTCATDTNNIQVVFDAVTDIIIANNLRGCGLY
RGS8-Gao reg = RGS8-Galphao binding modulators, primary screen, biochemical, multiplexed bead flow cytometry | Guanine nucleotide-binding protein G(o) subunit alpha (Homo sapiens), P09471 | actives lie on both sides | response (percent of control binding), % at 10 µM | 220,000 compounds, 0.34% hits; in the data active means response below about 60% or above about 140%; inactive means in between;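 further: Galphao activated as the GDP aluminium fluoride complex binding bead-coupled RGS8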
GSH bead fluor = compound fluorescence on glutathione beads, profiling panel, artefact control, biophysical, 488/530 nm, flow cytometry; GSH beads flow cytometry, compound fluorescence 488/530 nm; hits give high values; fluorescence (KMESF) at 10 µM; 190,000 compounds, 0.25% hits; in the data active means fluorescence above about 89;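 further: glutathione beads carrying GST-tagged Bcl family fusion proteins plus one bare bead set; values are compound well signal with DMSO vehicle wells as background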
RGS7-Gao = RGS7-Galphao binding modulators, primary screen, biochemical, multiplexed bead flow cytometry; actives lie on both sides; binding response (% of control), % at 10 µM; 220,000 compounds, 0.35% hits; Guanine nucleotide-binding protein G(o) subunit alpha (Homo sapiens), P09471; in the data active means binding response below about 49% or above about 150%; inconclusive means no clear call, values can overlap the other calls; inactive means in between;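 further: fluorescent Galphao held in activated GDP-AlF4 state binding bead-coupled RGS7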
RGS16-Gao HTS = modulators of RGS16 binding to Galphao, primary screen, biochemical, human proteins, multiplexed bead flow cytometry. bead-based flow cytometry RGS16-Galphao binding, fluorescence; actives lie on both sides. binding response (% of control), % at 10 µM. 220,000 compounds, 0.38% hits. AID 1441, 2008;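 further: Galphao activated by GDP with aluminum fluoride before binding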
Target sequence (O15492 whole entry, looked up): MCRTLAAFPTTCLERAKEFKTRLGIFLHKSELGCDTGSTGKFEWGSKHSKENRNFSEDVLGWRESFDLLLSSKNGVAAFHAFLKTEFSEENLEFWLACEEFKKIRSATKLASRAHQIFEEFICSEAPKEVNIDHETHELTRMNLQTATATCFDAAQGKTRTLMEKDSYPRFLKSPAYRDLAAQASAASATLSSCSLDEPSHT
Target sequence (P09471 whole entry, looked up): as the sequence (P09471 whole entry, looked up) above
RGS4-Gao HTS = modulators of RGS–Galpha-o binding, primary screen, biochemical, multiplexed beads, flow cytometry, RGS4/7/8/16/19 | shares compounds with RGS16-Gao HTS | multiplexed bead flow cytometry | RGS4–Galpha-o binding response, % at 10 µM | 1,600 compounds, 99% hits | AID 1504, 2009;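 further: fluorescently labeled Galpha-o bound to GDP with aluminium fluoride binding biotinylated RGS beads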
Avidin counter = disruption of biotin probe capture by avidin, counter-screen for RGS protein interaction modulators, biochemical, flow cytometry, bead-based; shares compounds with RGS16-Gao HTS; streptavidin beads, fluorescein-biotin binding; inhibition, % at 10 µM; 1,700 tested, under 10 active;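 active means inhibition above 50%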;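 further: median green fluorescence of gated singlet beads compared with DMSO control wells; 0% = DMSO wells and 100% = complete loss of bead fluorescence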
RGS8-Gao confirm = RGS8-Galphao binding modulators, confirmation, biochemical, multiplexed bead flow cytometry, single concentration; shares compounds with RGS16-Gao HTS; bead-based flow cytometry RGS8-Galphao binding, fluorescence; actives lie on both sides; binding response (% of control), % at 10 µM; 1,700 compounds, 3% hits; AID 1836, 2009; in the data active means binding response below about 72% or above about 130%; inactive means in between;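 further: Galphao activated as GDP AlF4 complex before binding bead RGS8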
RGS7-Gao single = RGS7-Galphao binding modulators, confirmation, biochemical, multiplexed bead flow cytometry, single concentration; shares compounds with RGS16-Gao HTS; bead-based flow cytometry RGS7-Galphao binding; actives lie on both sides; response (percent of control binding), % at 10 µM; 1,700 compounds, 7.8% hits; AID 1837, 2009; in the data active means response below about 75% or above about 130%; inactive means in between;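 further: fluorescent Galphao activated with GDP and aluminum fluoride binding bead-coupled RGS7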
RGS16-Gao conf = modulators of RGS16-Galphao protein binding, confirmation, biochemical, single concentration, multiplexed bead flow cytometry; shares compounds with RGS16-Gao HTS; 1,700 compounds, 4% hits; response (% of control binding), % at 10 µM; bead-based flow cytometry; actives lie on both sides; in the data active means response below about 74% or above about 130%; inactive means in between;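 further: Galphao activated as the GDP aluminium fluoride complex binding bead-coupled RGS16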
RGS4-Gao single = modulators of RGS4-Galphao protein binding, confirmation, biochemical, single concentration, multiplexed bead flow cytometry; shares compounds with RGS16-Gao HTS; actives lie on both sides; binding response (% of control), % at 10 µM; 1,700 compounds, 4% hits; in the data active means binding response below about 74% or above about 130%; inactive means in between
RGS19-Gao single = regulators of RGS19-Galphao binding, confirmation, biochemical, single point, multiplexed bead flow cytometry | shares compounds with RGS16-Gao HTS | bead-based flow cytometry RGS19-Galphao binding; actives lie on both sides | response (percent of control binding), % at 10 µM | 1,700 compounds, 5% hits | AID 1841, 2009; in the data active means response below about 50% or above about 160%; inactive means in between;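 further: 100% = no compound control and 0% = blank background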
* marks the source's active call; other numbers are inactive results; i = inactive; ? = inconclusive; . = not tested or not shown; [ ] = another dose, or the depositor's remark. Unless noted, how the calls were made is not given here.

SMILES	Avidin fluor	RGS4-Gao reg	RGS8-Gao reg	GSH bead fluor	RGS7-Gao	RGS16-Gao HTS	Avidin counter	RGS8-Gao confirm	RGS7-Gao single	RGS16-Gao conf	RGS4-Gao single	RGS19-Gao single	others
CCOP(=O)(OCC)C(Nc1ccc(F)cc1)c1ccccc1 (stereo unspecified)	.	149	.	.	.	.	1	100	94	99	99	94
COc1ccc(C(=O)NC(=S)Nc2ccc3oc(=O)ccc3c2)cc1OC	4	121	138	18	116	243*[activator]	-2	106	108	107	108	106	RGS4-Gao HTS=121*
CCOc1cc(/C=C/C(=O)OCC(=O)NC2CCS(=O)(=O)C2)ccc1OCc1ccccc1 (stereo unspecified)	9	103	101	11	100	100	.	.	.	.	.	.
COc1ccc(C(=O)Nc2ccccc2C(=O)NC(Cc2c[nH]c3ccccc23)C(=O)O)cc1 (stereo unspecified)	12	102	102	13	101	107	.	.	.	.	.	.
CC(C)c1onc(C(=O)N2C(C)CCCC2C)c1[N+](=O)[O-] (stereo unspecified)	3	99	102	10	99	107	.	.	.	.	.	.
CC1CCN(C(=O)c2ccc(N3C(=O)C4CCC(C)CC4C3=O)cc2)CC1 (stereo unspecified)	1	32*	67	.	?	45	0	101	106	102	102	96
NC(=O)c1ccc(NC(=O)CN2CCN(c3ccc(Cl)cc3)CC2)cc1	11	38*	36*	13	34*	29	0	103	102	103	104	109
O=C(NCCSc1ccccc1)c1ccc(Br)cc1	16	101	102	18	97	102	.	.	.	.	.	.
COc1ccc(NC(=O)c2ccccn2)cc1OC	12	87	94	9	84	91	.	.	.	.	.	.
CCc1nnc(SCc2ccc(OC)c(Br)c2)n1N	15	40*	44*	24	35*	33	-2	105	101	110	101	104
O=C1C(Cc2ccc3[nH]ccc3c2)NC(=S)N1c1ccccc1 (stereo unspecified)	5	102	101	.	?	102	.	.	.	.	.	.
Cc1ccc(S(=O)(=O)NCC2CCC(C(=O)NCc3ccc4c(c3)OCO4)CC2)cc1 (stereo unspecified)	.	137	.	30	.	150	1	99	90	97	100	98
COCCn1cc(C(=O)c2cc(Br)ccc2O)cc(C#N)c1=O	7	104	101	13	102	102	.	.	.	.	.	.
Cn1cnnc1SCC(=O)Nc1c(F)cc(F)cc1Br	.	.	.	41	.	.	1	102	97	101	101	96
CC1CCCC(C)N1C(=O)CN1C(=O)C(C)(C)Oc2ccc(C(=O)NC3CCCC3)cc21 (stereo unspecified)	.	.	.	41	.	.	0	100	102	101	101	98
Cc1ccc2nc(-c3cccnc3)c(NC3CCCCC3)n2c1	13	114	121	4	117	203*[activator]	-1	107	104	110	104	119	RGS4-Gao HTS=114*
Cc1ccc(C)c(NCCC#N)c1	13	102	99	5	104	93	.	.	.	.	.	.
Cn1c(SCC(=O)N/N=C/C=C\c2ccccc2[N+](=O)[O-])nc2ccccc21	1	89	73	5	93	23*	i	105	106	104	106	103	RGS4-Gao HTS=89*
O=C(COC(=O)c1sc2ccccc2c1Cl)NCC1CCCCC1	11	100	99	11	104	105	.	.	.	.	.	.
O=C(c1cccc(F)c1)N1CCCC(C(=O)N2CCN(c3ccccc3)CC2)C1 (stereo unspecified)	5	94	98	.	?	100	.	.	.	.	.	.
Fc1ccc(Nc2nc(Oc3ccccc3F)nc(N3CCCC3)n2)cc1	33	107	103	18	107	107	.	.	.	.	.	.
CC(C)(C)NC(=O)C(c1ccncc1)N(Cc1ccc(F)cc1)C(=O)c1ccc(-c2ccccc2)[nH]1 (stereo unspecified)	.	100	100	13	97	100	.	.	.	.	.	.
Cc1nn(C)c(C)c1C1C(C#N)=C(N)Oc2n[nH]c(C)c21 (stereo unspecified)	7	110	140*[activator]	10	109	230*[activator]	-1	101	99	102	101	118	RGS4-Gao HTS=110*
CCOCCCn1c(=NC(=O)c2cccs2)c(C#N)cc2c(=O)n3ccccc3nc21	4	103	100	.	?	101	.	.	.	.	.	.
CCOC(=O)c1cnc2c(F)ccc(F)c2c1Sc1ccccc1	9	90	95	.	?	89	.	.	.	.	.	.
C[C@H](NC(=O)c1nc[nH]c1C(=O)NCc1ccccc1)C(=O)OC(C)(C)C	1	39*	42*	20	26*	34	0	103	96	99	96	99
O=C(COc1ccccc1Cl)Nc1ccc(CN2CCCCC2)cc1	9	97	100	17	?	102	.	.	.	.	.	.
CC(Cc1ccsc1)NC(=O)CCc1nnc(CCc2ccccc2)o1 (stereo unspecified)	8	99	99	19	98	97	.	.	.	.	.	.
O=C(Nc1ccc(C2=NCCN2)cc1)c1ccc(C(=O)Nc2ccc(C3=NCCN3)cc2)c(Cl)c1	9	199*[activator]	143*[activator]	.	?	119	0	106	105	98	105	135

Bioassay records as filed in PubChem.
